# From PubChem BioAssay AID434927 (Sanford-Burnham Center for Chemical Genomics, 2010)
# Activity calls are given as the source filed them.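 The calls were made as follows: active = inhibition above about 23% in any of six single-dose repeats (limit read from the data); inactive = the rest.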
# Target: Intestinal-type alkaline phosphatase (Homo sapiens) (UniProt P09923)
# Assay: suppression of intestinal alkaline phosphatase activity – biochemical, luminescence, single concentration, uHTS hits, confirmation (AID 434927);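 also: plate controls were DMSO wells with enzyme for no effect and wells lacking enzyme for full effect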
# Conditions: purified human IAP, CDP-Star luminescence, 30 min; at 8.3 µM; stronger effect = higher value
# Intestinal-type alkaline phosphatase (Homo sapiens), sequence (P09923 whole entry, looked up): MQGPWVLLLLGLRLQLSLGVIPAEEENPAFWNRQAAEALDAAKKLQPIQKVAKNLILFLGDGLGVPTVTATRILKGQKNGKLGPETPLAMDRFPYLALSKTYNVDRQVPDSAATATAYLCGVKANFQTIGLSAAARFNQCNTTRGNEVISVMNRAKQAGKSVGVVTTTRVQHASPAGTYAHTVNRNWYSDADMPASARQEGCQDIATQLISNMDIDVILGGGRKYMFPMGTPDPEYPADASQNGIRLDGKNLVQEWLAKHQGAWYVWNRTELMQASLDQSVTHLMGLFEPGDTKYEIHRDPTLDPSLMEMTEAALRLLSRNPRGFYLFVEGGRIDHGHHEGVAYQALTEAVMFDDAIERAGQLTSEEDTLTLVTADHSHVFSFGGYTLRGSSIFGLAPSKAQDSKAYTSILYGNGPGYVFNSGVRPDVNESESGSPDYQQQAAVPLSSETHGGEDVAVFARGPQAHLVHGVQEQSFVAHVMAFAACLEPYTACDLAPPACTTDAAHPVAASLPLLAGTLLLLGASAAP
structure (smiles),measurement,value
COC(=O)Cn1cc(/C=C2\C(=O)NC(=O)N(c3ccccc3)C2=O)c2ccccc21,inhibition,33.9% (active)
